# In PubChem BioAssay AID1159580 (chemical genetic matrix, 2015):
# The whole screen tested about 5,500 compounds, of which about 2,000 (36%) were called active. Not shown: some 18% with an inconclusive outcome. Some of the results follow. Unmarked numbers belong to inactive results. Rule as the data show it: active = normalized growth mostly below about 0.91 (no sharp cut-off); inconclusive = no clear call, values can overlap the other calls; inactive = mostly above about 0.92.
# Assay: chemical genetic growth profiling, strain panel (AID 1159580);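 also: tested at 20 µM; growth read once vehicle control cultures reached saturation at 30 °C; 1 = growth at the plate median or of vehicle wells; lower values mean less growth of the strain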
# Details: growth OD
structure (smiles),measurement,setting,value
C#CCCCCCCCCCCCC(O)CC(O)COC(C)=O (stereo unspecified),normalized growth,"S. cerevisiae deletion strains, locus YKL009W, strain mrt4, stronger effect = lower value",0.8 (active)
same,normalized growth,"S. cerevisiae deletion strains, locus YKL068W, stronger effect = lower value",0.985
same,normalized growth,"S. cerevisiae deletion strains, locus YKL085W, strain MDH1 (second series), stronger effect = lower value",0.964
same,normalized growth,"S. cerevisiae deletion strains, locus YKL085W, strain MDH1, stronger effect = lower value",0.964
same,normalized growth,"S. cerevisiae deletion strains, locus YKL160W, strain elf1, stronger effect = lower value",0.864 (active)
same,normalized growth,"S. cerevisiae deletion strains, locus YKL190W, strain CNB1, stronger effect = lower value",0.986
same,normalized growth,"S. cerevisiae deletion strains, locus YKR001C, strain vps1, stronger effect = lower value",0.871 (active)
same,normalized growth,"S. cerevisiae deletion strains, locus YKR026C, strain gcn3, stronger effect = lower value",0.843 (active)
same,normalized growth,"S. cerevisiae deletion strains, locus YKR091W, strain srl3, stronger effect = lower value",0.996
same,normalized growth,"S. cerevisiae deletion strains, locus YLL001W, strain dnm1, stronger effect = lower value",0.913
same,normalized growth,"S. cerevisiae deletion strains, locus YLL026W, stronger effect = lower value",0.344 (active)
same,normalized growth,"S. cerevisiae deletion strains, locus YLL041C, strain sdh2, stronger effect = lower value",0.542 (active)
same,normalized growth,"S. cerevisiae deletion strains, locus YLR027C, strain aat2, stronger effect = lower value",0.478 (active)
same,normalized growth,"S. cerevisiae deletion strains, locus YLR039C, strain RIC1, stronger effect = lower value",0.976
same,normalized growth,"S. cerevisiae deletion strains, locus YLR058C, strain SHM2, stronger effect = lower value",0.965
same,normalized growth,"S. cerevisiae deletion strains, locus YLR102C, strain apc9, stronger effect = lower value",0.968
same,normalized growth,"S. cerevisiae deletion strains, locus YLR113W, strain HOG1, stronger effect = lower value",0.94
same,normalized growth,"S. cerevisiae deletion strains, locus YLR221C, strain rsa3, stronger effect = lower value",0.305 (active)
same,normalized growth,"S. cerevisiae deletion strains, locus YLR258W, strain gsy2, stronger effect = lower value",0.493 (active)
same,normalized growth,"S. cerevisiae deletion strains, locus YLR262C, strain YPT6 (second series), stronger effect = lower value",0.726 (active)
same,normalized growth,"S. cerevisiae deletion strains, locus YLR262C, strain YPT6, stronger effect = lower value",0.962
same,normalized growth,"S. cerevisiae deletion strains, locus YLR268W, strain sec22, stronger effect = lower value",0.927
same,normalized growth,"S. cerevisiae deletion strains, locus YLR320W, strain mms22, stronger effect = lower value",0.647 (active)
same,normalized growth,"S. cerevisiae deletion strains, locus YLR330W, strain CHS5, stronger effect = lower value",0.981
same,normalized growth,"S. cerevisiae deletion strains, locus YLR342W, strain FKS1 (second series), stronger effect = lower value",0.856
same,normalized growth,"S. cerevisiae deletion strains, locus YLR342W, strain FKS1, stronger effect = lower value",0.647 (active)
same,normalized growth,"S. cerevisiae deletion strains, locus YLR357W, strain rsc2, stronger effect = lower value",0.958
same,normalized growth,"S. cerevisiae deletion strains, locus YLR370C, strain arc18, stronger effect = lower value",0.994
same,normalized growth,"S. cerevisiae deletion strains, locus YLR371W, strain rom2, stronger effect = lower value",0.958
same,normalized growth,"S. cerevisiae deletion strains, locus YLR384C, strain iki3, stronger effect = lower value",0.967
same,normalized growth,"S. cerevisiae deletion strains, locus YLR418C, strain cdc73, stronger effect = lower value",0.861
same,normalized growth,"S. cerevisiae deletion strains, locus YML016C, strain PPZ1, stronger effect = lower value",0.978
same,normalized growth,"S. cerevisiae deletion strains, locus YML032C, strain rad52, stronger effect = lower value",0.868 (active)
same,normalized growth,"S. cerevisiae deletion strains, locus YML120C, strain ndi1, stronger effect = lower value",0.171 (active)
same,normalized growth,"S. cerevisiae deletion strains, locus YML124C, strain tub3, stronger effect = lower value",0.972
same,normalized growth,"S. cerevisiae deletion strains, locus YMR058W, strain fet3, stronger effect = lower value",0.749 (active)
same,normalized growth,"S. cerevisiae deletion strains, locus YMR078C, strain ctf18, stronger effect = lower value",0.954
same,normalized growth,"S. cerevisiae deletion strains, locus YMR125W, strain sto1, stronger effect = lower value",0.908
same,normalized growth,"S. cerevisiae deletion strains, locus YMR129W, stronger effect = lower value",0.316 (active)
same,normalized growth,"S. cerevisiae deletion strains, locus YMR205C, strain PFK2, stronger effect = lower value",0.507 (active)
same,normalized growth,"S. cerevisiae deletion strains, locus YMR223W, strain ubp8, stronger effect = lower value",0.889 (active)
same,normalized growth,"S. cerevisiae deletion strains, locus YMR231W, strain pep5, stronger effect = lower value",1.01
same,normalized growth,"S. cerevisiae deletion strains, locus YMR263W, strain SAP30, stronger effect = lower value",0.966
same,normalized growth,"S. cerevisiae deletion strains, locus YMR307W, strain GAS1, stronger effect = lower value",0.885
same,normalized growth,"S. cerevisiae deletion strains, locus YNL067W, strain RPL9B, stronger effect = lower value",0.928
same,normalized growth,"S. cerevisiae deletion strains, locus YNL071W, strain lat1, stronger effect = lower value",0.208 (active)
same,normalized growth,"S. cerevisiae deletion strains, locus YNL128W, strain TEP1, stronger effect = lower value",0.961
same,normalized growth,"S. cerevisiae deletion strains, locus YNL153C, strain GIM3, stronger effect = lower value",0.994
same,normalized growth,"S. cerevisiae deletion strains, locus YNL183C, strain NPR1, stronger effect = lower value",0.954
same,normalized growth,"S. cerevisiae deletion strains, locus YNL209W, strain ssb2, stronger effect = lower value",0.886 (active)
same,normalized growth,"S. cerevisiae deletion strains, locus YNL233W, strain BNI4, stronger effect = lower value",0.906
same,normalized growth,"S. cerevisiae deletion strains, locus YNL248C, strain rpa49, stronger effect = lower value",0.84 (active)
same,normalized growth,"S. cerevisiae deletion strains, locus YNL250W, strain rad50, stronger effect = lower value",0.946
same,normalized growth,"S. cerevisiae deletion strains, locus YNL271C, strain bni1, stronger effect = lower value",0.942
same,normalized growth,"S. cerevisiae deletion strains, locus YNL298W, strain CLA4, stronger effect = lower value",0.786 (active)
same,normalized growth,"S. cerevisiae deletion strains, locus YNL307C, strain MCK1, stronger effect = lower value",0.744 (active)
same,normalized growth,"S. cerevisiae deletion strains, locus YNL322C, strain KRE1 (second series), stronger effect = lower value",0.633 (active)
same,normalized growth,"S. cerevisiae deletion strains, locus YNL322C, strain KRE1, stronger effect = lower value",0.98
same,normalized growth,"S. cerevisiae deletion strains, locus YNR049C, strain mso1, stronger effect = lower value",1.01
same,normalized growth,"S. cerevisiae deletion strains, locus YNR052C, strain pop2, stronger effect = lower value",0.896 (active)
same,normalized growth,"S. cerevisiae deletion strains, locus YOL006C, strain TOP1, stronger effect = lower value",0.85
same,normalized growth,"S. cerevisiae deletion strains, locus YOL012C, strain htz1",1.07
same,normalized growth,"S. cerevisiae deletion strains, locus YOL147C, strain pex11, stronger effect = lower value",0.953
same,normalized growth,"S. cerevisiae deletion strains, locus YOR001W, strain rrp6, stronger effect = lower value",0.397 (active)
same,normalized growth,"S. cerevisiae deletion strains, locus YOR061W, strain CKA2, stronger effect = lower value",0.893
same,normalized growth,"S. cerevisiae deletion strains, locus YOR069W, strain VPS5, stronger effect = lower value",0.992
same,normalized growth,"S. cerevisiae deletion strains, locus YOR070C, strain gyp1, stronger effect = lower value",0.878 (active)
same,normalized growth,"S. cerevisiae deletion strains, locus YOR080W, strain dia2, stronger effect = lower value",0.952
same,normalized growth,"S. cerevisiae deletion strains, locus YOR083W, strain WHI5, stronger effect = lower value",0.866 (active)
same,normalized growth,"S. cerevisiae deletion strains, locus YOR106W, strain vam3, stronger effect = lower value",0.442 (active)
same,normalized growth,"S. cerevisiae deletion strains, locus YOR136W, strain idh2, stronger effect = lower value",0.934
same,normalized growth,"S. cerevisiae deletion strains, locus YOR144C, strain elg1, stronger effect = lower value",0.973
same,normalized growth,"S. cerevisiae deletion strains, locus YOR184W, strain ser1, stronger effect = lower value",0.774 (active)
same,normalized growth,"S. cerevisiae deletion strains, locus YOR231W, strain MKK1, stronger effect = lower value",1.01
same,normalized growth,"S. cerevisiae deletion strains, locus YOR265W, strain rbl2, stronger effect = lower value",0.926 (active)
same,normalized growth,"S. cerevisiae deletion strains, locus YOR270C, strain vph1, stronger effect = lower value",0.506 (active)
same,normalized growth,"S. cerevisiae deletion strains, locus YOR290C, strain snf2, stronger effect = lower value",0.899
same,normalized growth,"S. cerevisiae deletion strains, locus YOR316C, strain cot1, stronger effect = lower value",0.969
same,normalized growth,"S. cerevisiae deletion strains, locus YPL051W, strain arl3, stronger effect = lower value",0.831 (active)
same,normalized growth,"S. cerevisiae deletion strains, locus YPL055C, strain LGE1, stronger effect = lower value",0.904
same,normalized growth,"S. cerevisiae deletion strains, locus YPL078C, strain atp4, stronger effect = lower value",0.829 (active)
same,normalized growth,"S. cerevisiae deletion strains, locus YPL106C, strain sse1, stronger effect = lower value",0.58 (active)
same,normalized growth,"S. cerevisiae deletion strains, locus YPL240C, strain hsp82, stronger effect = lower value",0.342 (active)
same,normalized growth,"S. cerevisiae deletion strains, locus YPL241C, strain CIN2, stronger effect = lower value",0.983
same,normalized growth,"S. cerevisiae deletion strains, locus YPL256C, strain CLN2, stronger effect = lower value",0.981
same,normalized growth,"S. cerevisiae deletion strains, locus YPR119W, strain clb2, stronger effect = lower value",0.97
same,normalized growth,"S. cerevisiae deletion strains, locus YPR141C, strain kar3, stronger effect = lower value",0.979
same,normalized growth,"S. cerevisiae deletion strains, locus YPR163C, strain tif3, stronger effect = lower value",0.961
same,normalized growth,"S. cerevisiae deletion strains, locus YPR167C, strain met16, stronger effect = lower value",0.969
same,normalized growth,"S. cerevisiae deletion strains, strain wtn01, stronger effect = lower value",0.928
same,normalized growth,"S. cerevisiae strains, strain wild type, stronger effect = lower value",0.97
